Experiment [1] in a line: NCI Yeast Anticancer Drug Screen. Data for the rad50 strain (AID 155).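 Further: 0% = growth of vehicle-only cultures of the same strain.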 The following applies: S. cerevisiae rad50 strain growth inhibition; at 50.0 µM; stronger effect = higher value. Put shortly: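 A DNA repair-deficient yeast mutant serves as the test organism; compound-induced growth inhibition is calculated against vehicle-treated cells.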
The nature of experiment [2]: NCI Yeast Anticancer Drug Screen. Data for the mec2-1 strain (AID 157). The following applies: S. cerevisiae mec2-1 strain, at 50.0 µM, stronger effect = higher value. The procedure, abridged:
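Mutant yeast (mec2-1) grown with compound; growth inhibition relative to vehicle control reported.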

Experiment [3] can be described thus: NCI Yeast Anticancer Drug Screen. Data for the sgs1 mgt1 strain (AID 161).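 Further: 0% = growth of cultures given vehicle only.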 The note with it: S. cerevisiae sgs1 mgt1 strain, at 50.0 µM, stronger effect = higher value. Put shortly: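 Compounds are added to genetically altered yeast, and growth is compared with cultures given vehicle alone to give percent inhibition.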
Experiment [4] in a line: NCI Yeast Anticancer Drug Screen. Data for the cln2 rad14 strain (AID 165).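 Further: 0% = growth equal to vehicle treated cultures.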 The following applies: S. cerevisiae cln2 rad14 strain, at 50.0 µM, stronger effect = higher value. The procedure, abridged:
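Readout is yeast growth inhibition versus vehicle-treated controls, using a strain with cln2 and rad14 alterations exposed to compound.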

Experiment [5] is described as follows: NCI Yeast Anticancer Drug Screen. Data for the bub3 strain (AID 167). The following applies: S. cerevisiae bub3 mutant strain, at 50.0 µM, stronger effect = higher value. The procedure, abridged: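 Inhibition values come from growth of compound-treated mutant yeast normalised to vehicle-treated controls.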
Experiment [6] can be described thus: NCI Yeast Anticancer Drug Screen. Data for the mlh1 rad18 strain (AID 175). The following applies: S. cerevisiae mlh1 rad18 strain growth inhibition; at 50.0 µM; stronger effect = higher value. Put shortly: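 Genetically defined yeast (DNA repair-deficient) exposed to compounds; growth inhibition determined relative to vehicle.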

This is part of a sample that, as a whole, favours compounds with a hit. Of some 79,000 tested, about 15% had one in any assay. Unmarked numbers belong to inactive results. Calls of active or inactive are those of the source. No stated cut-off is given here; in the data, active means growth inhibition above about 70%; inactive means the rest.

Consider `O/N=C/C(=Nc1cccc2ccccc12)NO`, for which the growth inhibition in experiment [1] was -11.1%; in experiment [2], -12.8%; in experiment [3], -12.1%; in experiment [4], -10.3%; in experiment [5], -5.7%; in experiment [6], 13.9%.
For the compound `CC1OC(O)CC(NC(=O)C(F)(F)F)C1O` (stereo not given), the growth inhibition in experiment [1] is 3.6%; in experiment [2], -4.35%; in experiment [3], 9.65%; in experiment [4], -21.9%; in experiment [5], -1.1%; in experiment [6] it was -0.1%.
Turning to `CCOC(=O)C(=Cc1ccc(Oc2ccccc2)cc1)C(=O)OCC`, the growth inhibition in experiment [1] was 39.4%; in experiment [2], -6%; in experiment [3], 22.1%; in experiment [4] it was 24.8%; in experiment [5] it was 6.1%; in experiment [6], 7%.
As for `CCCC(C)NC(=O)c1ccc(OCC)cc1` (stereo not given), the growth inhibition in experiment [1] was -12.6%; in experiment [2] it was -3%; in experiment [3] it was -4.95%; in experiment [4] it was -44%; in experiment [5], -12.3%; in experiment [6] it was -3.85%.
In the case of `CCCCCCCCCCCC(=O)OCC1OC(n2cc(F)c(=O)[nH]c2=O)C(NC(=O)OCc2ccccc2)C(O)C1O` (stereo not given), the growth inhibition was 62.8% in experiment [1]; 5.85% in experiment [2]; 31.2% in experiment [3]; 18.8% in experiment [4]; 18.1% in experiment [5]; 24.8% in experiment [6].
On to `N#C/C(=C\c1ccco1)C(N)=O`, for which the growth inhibition in experiment [1] was -11%; in experiment [2], -7%; in experiment [3] it was -14.6%; in experiment [4], 5.25%; in experiment [5], 10.9%; in experiment [6], -10.7%.
On to `Cc1ccc(-n2cc(/C(N)=N/O)c3ccccc3c2=O)cc1`, for which the growth inhibition is -29.8% in experiment [1]; -32.4% in experiment [2]; -32.8% in experiment [3]; -28.6% in experiment [4]; -22.8% in experiment [5]; -32.5% in experiment [6].
For the compound `CCN(CC)CCCC#N`, the growth inhibition in experiment [1] is -5.25%; in experiment [2], 4.7%; in experiment [3], -8.8%; in experiment [4], -13%; in experiment [5], -2.6%; in experiment [6] it was -2.85%.
As to `Cc1nc[nH]c(=O)c1N`, the growth inhibition was 0.55% in experiment [1]; -1.75% in experiment [2]; 9.2% in experiment [3]; 0.9% in experiment [4]; 7.75% in experiment [5]; -4.85% in experiment [6].
As to `Nc1cc(F)cc(C(F)(F)F)c1F`, the growth inhibition was 13.5% in experiment [1]; -32.3% in experiment [2]; -4.3% in experiment [3]; -12.2% in experiment [4]; -5.35% in experiment [5]; 18.6% in experiment [6].
Consider `CCc1ccccc1NC(=O)C(=O)C(C#N)c1ccccc1Cl` (stereo not given), for which the growth inhibition in experiment [1] was -7.2%; in experiment [2], -30.6%; in experiment [3], -17.6%; in experiment [4], 3.55%; in experiment [5], 6.3%; in experiment [6] it was -9.45%.
For `CC(O)C1CCCCN1` (stereo not given), the growth inhibition in experiment [1] was 2.6%; in experiment [2] it was -1.1%; in experiment [3], -8.85%; in experiment [4] it was 10.4%; in experiment [5] it was 14.2%; in experiment [6], -0.9%.
For `N#CC(C#N)=CNC(N)=S`, the growth inhibition was -4.7% in experiment [1]; -8.75% in experiment [2]; -20.7% in experiment [3]; 13.7% in experiment [4]; -14.8% in experiment [5]; 10.1% in experiment [6].
On to `NC(=O)c1ncn2c(=O)n(CCl)nnc12`, for which the growth inhibition was 57.4% in experiment [1]; 81.6% (active) in experiment [2]; 29.6% in experiment [3]; 45.5% in experiment [4]; 57.5% in experiment [5]; 83.5% (active) in experiment [6].
For the compound `C(=N[C@H]1CCCC[C@H]1N=Cc1ccc[nH]1)c1ccc[nH]1`, the growth inhibition in experiment [1] was 14.8%; in experiment [2], -3.6%; in experiment [3] it was 8.75%; in experiment [4], 3.45%; in experiment [5] it was 13.9%; in experiment [6] it was 20.7%.
`CNC(=O)C(c1ccccc1)C(O)c1ccccc1` (stereo not given): the growth inhibition is 10.8% in experiment [1]; -3.7% in experiment [2]; -11.4% in experiment [3]; 10.4% in experiment [4]; -0.15% in experiment [5]; -10.5% in experiment [6].
Consider `COC(=O)C(C)(Cc1ccc2c(c1)nnn2C(C)=O)NC(C)=O` (stereo not given), for which the growth inhibition in experiment [1] is -11.4%; in experiment [2], -1.25%; in experiment [3] it was -4.15%; in experiment [4], -2.45%; in experiment [5], 22.6%; in experiment [6] it was -51.9%.
As for `Cc1ccccc1NC(=O)Nc1ccc(Nc2ccccc2)cc1`, the growth inhibition was -6.5% in experiment [1]; 32.2% in experiment [2]; 9.95% in experiment [3]; -11.6% in experiment [4]; 5.95% in experiment [5]; 25.5% in experiment [6].
Consider `Cc1cc(C(c2ccc(Nc3ccccc3)cc2)c2ccc(Nc3ccccc3)cc2)ccc1Nc1ccccc1`, for which the growth inhibition was 2.35% in experiment [1]; -4.65% in experiment [2]; 7.5% in experiment [3]; -7.05% in experiment [4]; 5.5% in experiment [5]; -19.1% in experiment [6].
For `CC12CCC(=O)N1[C@@H](c1ccccc1)[C@@H](c1ccccc1)O2` (stereo not given in full), the growth inhibition in experiment [1] is 25.6%; in experiment [2], -12.6%; in experiment [3] it was -0.85%; in experiment [4], 15.4%; in experiment [5], 3.65%; in experiment [6] it was 5.9%.
